# Assay results: PubChem BioAssay (Tox21)
# Where “and” joins values, the source holds several entries; their conditions need not be identical. Identical values can stand only once. Records with an inconclusive call do not appear. A call without a number means that no potency is given here. The source holds several records for some structures; these can differ, active in one and inactive in another. Calls of active or inactive are those of the source. Unless noted, calls follow the shape of the dose curve; as a rule, active = well fitted curve in the direction sought with a large enough effect in the repeat runs; inconclusive = weak or mixed curves; inactive = no such curve, though single readings can be large; an effect the other way counts as inactive or inconclusive.
# Key:
# [1] = qHTS assay to identify small molecule agonists of the vitamin D receptor (VDR) signaling pathway - cell viability counter screen (AID 743224); also: series mostly up to about 63 µM; nearly all actives have a fitted effect of over 50% in size
# Outline: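 Viability is measured in the same wells as the VDR-bla reporter assay: after 16 h compound treatment and 2 h substrate loading, CellTiter-Glo is added and luminescence read 30 min later.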
# [2] = qHTS assay to identify small molecule antagonists of the vitamin D receptor (VDR) signaling pathway - cell viability counter screen (AID 743225); also: nearly all actives have a fitted effect of over 50% in size
# Outline: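 In this counter screen, VDR-bla HEK 293T cells receive test compound plus 3 nM final calcitriol for 16 h at 37C. Room-temperature steps of 2 h with the beta-lactamase substrate, then 30 min with CellTiter-Glo, precede the luminescence read.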
# [3] = qHTS assay to identify small molecule agonists of the NFkB signaling pathway (AID 1159509; active = well fitted curve in the direction sought with a large enough effect in the signal ratio in the repeat runs, not every such curve was filed as active; the % refers to the signal ratio; also: series mostly up to about 61 µM)
# Outline: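 ME-180 NFkB-bla, 2,000 cells/well, overnight plating; cpd pinned in DMSO, 5 h 37 C; B/G FRET substrate 1.5 h RT; ex 405, em 460/530 nm.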
# [4] = qHTS assay to identify small molecule agonists of the NFkB signaling pathway - cell viability counter screen (AID 1159515; calls by dose curve; also: series mostly up to about 61 µM; nearly all actives have a fitted effect of over 55% in size)
# Outline: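 Multiplexed viability readout: after the 5 hr compound exposure and 1.5 hr FRET substrate step, CellTiter-Glo reagent went into the same NFkB-bla ME-180 wells; ATP luminescence was measured after 30 min at room temperature.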
# [5] = qHTS assay to identify small molecule agonists of the endoplasmic reticulum stress response signaling pathway (AID 1159516; active = well fitted activation curve with a large enough effect in the signal ratio in the repeat runs, not every such curve was filed as active; the % refers to the signal ratio)
# Outline: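 Tox21 10K library screened in quantitative HTS format on ESRE-bla HeLa cells, a beta-lactamase reporter under ER stress response element control; 5 hr treatment, FRET read.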
# [6] = qHTS assay to identify small molecule agonists of the endoplasmic reticulum stress response signaling pathway - cell viability counter screen (AID 1159517; calls by dose curve; also: series mostly up to about 61 µM; nearly all actives have a fitted effect of over 50% in size)
# Outline: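 HeLa cells carrying an ESRE-driven beta-lactamase reporter receive compound for 5 hr at 37 C. Cell viability is then gauged with CellTiter-Glo by luminescence, 30 min at room temperature.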
# [7] = qHTS assay to identify small molecule antagonists of the retinoid-related orphan receptor gamma (ROR-gamma) signaling pathway - cell viability counter screen (AID 1159520); also: nearly all actives have a fitted effect of over 50% in size; also: potency is read from the fitted curve at half-maximal effect
# Outline: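 Cytotoxicity was read from cellular ATP (CellTiter-Glo luminescence) after 16 hr at 37 C with 1 uM doxycycline induction. The inducer was added 2 hr after compound transfer to Tet-on ROR gamma CHO cells.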
# [8] = qHTS assay to identify small molecule agonists of the AP-1 signaling pathway - cell viability counter screen (AID 1159525; calls by dose curve; also: nearly all actives have a fitted effect of over 55% in size)
# Outline: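 Luminescent ATP readout (Cell Titer Glo, 30 min RT), normalised to DMSO and tetra n-octyl ammonium bromide controls. Cells were ME-180 AP-1-bla in 0.5% dialyzed FBS Opti-MEM, with a 5 h, 37 °C compound exposure.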
# [9] = qHTS assay to identify small molecule agonists of the AP-1 signaling pathway (AID 1159526; calls by dose curve)
# [10] = biological target: Retinoic acid receptor RXR-alpha (Homo sapiens) (UniProt P19793); test: qHTS assay to identify small molecule agonists of the RXR signaling pathway (AID 1159527; calls by dose curve; also: nearly all actives have a fitted effect of over 35% in size; also: potency is read from the fitted curve at half-maximal effect)
# Outline: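 Fluorescence ratio readout (460 vs 530 nm) from GeneBLAzer RXR-alpha HEK 293T cells after 16 hr compound treatment; cells seeded 5 hr beforehand in low-serum, charcoal-stripped medium.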
# [11] = qHTS assay to identify small molecule agonists of the RXR signaling pathway - cell viability counter screen (AID 1159529)
# Outline: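 Viability read-out for the RXR-alpha agonist qHTS: luminescent CellTiter-Glo signal after 30 min at RT. HEK 293T bla reporter cells, 2% charcoal-stripped FBS, 16 hr compound incubation; tetraoctyl ammonium bromide as cytotoxic control.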
# [12] = qHTS assay to identify small molecule antagonists of the retinoid acid receptor (RAR) signaling pathway - cell viability counter screen (AID 1159551); also: nearly all actives have a fitted effect of over 35% in size
# Outline: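 Cytotoxicity counter screen in C3RL4 cells: 6 h compound exposure with 1 uM retinol (final), viability from cellular ATP by luminescence.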
# [13] = qHTS assay to identify small molecule antagonists of the retinoic acid receptor (RAR) signaling pathway (AID 1159552; also: nearly all actives have a fitted effect of over 50% in size)
# Outline: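 Using a RARE-driven luciferase construct in C3RL4 cells, retinol at 1 uM final provided the agonist stimulus while compounds were co-applied. After 6 hours at 37 C, luminescence was recorded to flag inhibitors of retinol signaling.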
# [14] = qHTS assay to identify small molecule agonists of the retinoic acid receptor (RAR) signaling pathway (AID 1159553)
# Outline: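 Agonist activity was scored in C3RL4 cells bearing a retinoic acid response element luciferase construct. Cells were treated with compounds for 6 hr at 37 C, and luciferase signal was measured as luminescence.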
# [15] = qHTS assay to identify small molecule antagonists of the estrogen related receptor (ERR) signaling pathway - cell viability counter screen (AID 1224818);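 also: series mostly up to about 46 µM; viability measured after 17.5 h of compound exposure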
# Outline: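 Cells carrying the ERR pathway reporter were seeded and incubated for 6 hours before compound addition. After a 17.5-hour exposure at 37 C, live-cell protease activity was measured by CellTiter-Fluor fluorescence following 30 minutes of incubation.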
# [16] = qHTS assay to identify small molecule antagonists of the estrogen related receptor signaling pathway with the pleiotropic PPARgamma coactivator (PGC) cell viability counter screen (AID 1224822;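 also: series mostly up to about 46 µM; viability read after 17.5 h compound exposure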)
# Outline: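 Seed PGC/ERR cells (2,000/well); incubate 6 h at 37 C/5% CO2; pin-transfer compounds in DMSO; incubate 17.5 h at 37 C; add CellTiter-Fluor; after 30 min read fluorescence.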
# [17] = qHTS assay to identify small molecule antagonists of the estrogen related receptor (ERR) signaling pathway from Tox21 library - cell viability counter screen (AID 1224834); also: nearly all actives have a fitted effect of over 30% in size; also: potency is read from the fitted curve at half-maximal effect
# Outline: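 Cytotoxicity of test substances is gauged in the same ERR cells used for the antagonist screen, after 17.5 h of compound treatment at 37 C, by CellTiter-Fluor fluorescence measured after 30 min.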
# [18] = biological target: Luciferin 4-monooxygenase (Photinus pyralis) (UniProt P08659); test: qHTS assay to identify small molecule inhibitors of firefly luciferase (AID 1224835); also: nearly all actives have a fitted effect of over 25% in size; also: potency is read from the fitted curve at half-maximal effect
# Outline: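 Inhibition of purified Photinus luciferase is measured by luminescence. Substrate levels (D-luciferin, ATP) sit at their KM values. Each compound is tested in a concentration series.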
# [19] = qHTS assay to identify small molecule agonists of the constitutive androstane receptor (CAR) signaling pathway - cell viability counter screen (AID 1224836); also: nearly all actives have a fitted effect of over 45% in size; also: potency is read from the fitted curve at half-maximal effect
# Outline: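 Multiplexed viability check: HepG2-CYP2B6-hCAR cells, 15-point compound dosing, 0.75 uM PK11195 final, 23 h at 37 C, CellTiter-Fluor fluorescence.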
# [20] = biological target: Nuclear receptor ROR-gamma (Homo sapiens) (UniProt P51449); test: qHTS assay to identify small molecule antagonists of the retinoid-related orphan receptor gamma (ROR-gamma) signaling pathway (AID 1159521)
# Outline: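 Screening format: cell-based luciferase reporter in CHO cells with doxycycline-inducible RORγ. Compound pre-exposure lasts 2 h, doxycycline is 1 uM final, induction runs 16 h at 37 C, and ONE-Glo luminescence is read.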
# Luciferin 4-monooxygenase (Photinus pyralis), sequence (P08659 whole entry, looked up): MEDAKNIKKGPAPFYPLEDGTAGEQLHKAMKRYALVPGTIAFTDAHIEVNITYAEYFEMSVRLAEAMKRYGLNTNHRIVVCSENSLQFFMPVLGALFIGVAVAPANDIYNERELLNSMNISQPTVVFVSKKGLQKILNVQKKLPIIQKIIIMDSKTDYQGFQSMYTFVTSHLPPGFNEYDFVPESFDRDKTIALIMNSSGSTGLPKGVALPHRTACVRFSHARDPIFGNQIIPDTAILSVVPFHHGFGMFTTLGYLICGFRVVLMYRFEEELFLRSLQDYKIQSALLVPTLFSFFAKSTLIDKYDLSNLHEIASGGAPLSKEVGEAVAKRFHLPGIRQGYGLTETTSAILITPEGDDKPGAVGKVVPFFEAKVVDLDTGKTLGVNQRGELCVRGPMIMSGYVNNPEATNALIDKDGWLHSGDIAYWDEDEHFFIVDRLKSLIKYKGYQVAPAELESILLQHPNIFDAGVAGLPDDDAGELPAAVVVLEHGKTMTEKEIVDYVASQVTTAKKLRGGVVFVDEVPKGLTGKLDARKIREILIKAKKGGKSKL
# Retinoic acid receptor RXR-alpha (Homo sapiens), sequence (P19793 whole entry, looked up): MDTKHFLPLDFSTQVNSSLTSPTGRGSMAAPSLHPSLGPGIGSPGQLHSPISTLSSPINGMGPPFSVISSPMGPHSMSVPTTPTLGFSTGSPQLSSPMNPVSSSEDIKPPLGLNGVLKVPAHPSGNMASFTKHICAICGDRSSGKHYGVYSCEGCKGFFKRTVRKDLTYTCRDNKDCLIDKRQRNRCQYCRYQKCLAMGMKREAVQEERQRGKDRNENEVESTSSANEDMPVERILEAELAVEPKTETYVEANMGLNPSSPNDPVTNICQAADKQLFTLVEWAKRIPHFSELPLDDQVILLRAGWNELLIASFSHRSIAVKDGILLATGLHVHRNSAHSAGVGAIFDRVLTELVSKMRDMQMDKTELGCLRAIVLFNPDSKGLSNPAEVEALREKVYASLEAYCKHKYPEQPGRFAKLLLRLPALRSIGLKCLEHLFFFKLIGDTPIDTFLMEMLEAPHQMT
SMILES,Potency [1],outcome [2],outcome [3],outcome [4],outcome [5],outcome [6],Potency [7],Potency [8],outcome [9],Potency [10],Potency [11],outcome [12],Potency [13],Potency [14],outcome [15],outcome [16],Potency [17],Potency [18],Potency [19],Potency [20]
CN(C)CCC(c1ccccc1)c1ccccn1 (centres undefined),inactive,inactive,inactive,inactive,inactive,inactive,inactive,inactive,inactive,inactive,inactive,inactive,inactive,inactive,inactive,inactive,inactive,inactive,inactive,–
Nc1cc([N+](=O)[O-])ccc1O,inactive,inactive,inactive,inactive,inactive,inactive,inactive,–,inactive,inactive and 9.72 µM (active),inactive,inactive,–,–,–,–,48.6 µM (active) and 30.5 µM (active),inactive,48.6 µM (active),inactive
c1ccc2c(c1)ccc1ccccc12,inactive,inactive,inactive,inactive,inactive,inactive,inactive,inactive,inactive,inactive,inactive,inactive,inactive,inactive,–,–,inactive,34.6 µM (active) and 56.4 µM (active),inactive,inactive
O=C(OCCOCCOC(=O)c1ccccc1)c1ccccc1,inactive,inactive,inactive,inactive,inactive,inactive,inactive,inactive,inactive,–,inactive,inactive,inactive,inactive,–,–,inactive,inactive,inactive,inactive
CCCCCC(N)=O,inactive,inactive,inactive,inactive,inactive,inactive,inactive,–,inactive,inactive,inactive,inactive,–,–,–,–,inactive,inactive,inactive,inactive
C[C@H]1C[C@@H]2[C@H]([C@@H](O)C[C@@]3(C)[C@H]2CC[C@]3(O)C(=O)CO)[C@@]2(C)C=CC(=O)C=C12,inactive,inactive,inactive,inactive,inactive,inactive,inactive,inactive,inactive,inactive,inactive,inactive,inactive,inactive,–,–,inactive,inactive,inactive,inactive
O=C(CC(C(=O)OC1CCCCC1)S(=O)(=O)O)OC1CCCCC1 (centres undefined),inactive,inactive,inactive,inactive,inactive,inactive,inactive and 53.8 µM (active),inactive,inactive,inactive,inactive,inactive,inactive,inactive,–,–,inactive,inactive,inactive,inactive
O=C(O)CCCC[C@@H]1SC[C@@H]2NC(=O)N[C@@H]21,inactive,inactive,inactive,inactive,inactive,inactive,inactive,inactive,inactive,inactive,inactive,inactive,inactive,inactive,–,–,inactive,inactive,inactive,inactive
CC(C)CC(=O)CC(C)C,inactive,inactive,inactive,inactive,inactive,inactive,inactive,inactive,inactive,inactive,inactive,inactive,–,–,–,–,inactive,inactive,inactive,inactive
O=C(O)c1cc(C(=O)O)cc(S(=O)(=O)O)c1,inactive,inactive,inactive,inactive,inactive,inactive,inactive,inactive,inactive,inactive,inactive,inactive,inactive,inactive,–,–,inactive,inactive,inactive,inactive
COc1ccc2cc([C@H](C)C(=O)O)ccc2c1,inactive,inactive,inactive,inactive,inactive,inactive,inactive,inactive,inactive,inactive,inactive,inactive,–,–,inactive,inactive,inactive,–,inactive,inactive
CCCCCCCCCCCCS,inactive,inactive,inactive,inactive,inactive,inactive,inactive,–,inactive,inactive,inactive,inactive,inactive,inactive,–,–,inactive,inactive,inactive,inactive
CCCCCCCCCCCCCCCO,inactive,inactive,inactive,inactive,inactive,inactive,inactive,inactive,inactive,–,inactive,inactive,inactive,inactive,–,–,inactive,inactive,inactive,inactive
CCCCCCCC(=O)OC,inactive,inactive,inactive,inactive,inactive,inactive,inactive,inactive,inactive,inactive,inactive,inactive,–,–,–,–,inactive,inactive,inactive,inactive
